# Assay results reported in PubChem BioAssay AID2803 (The Scripps Research Institute Molecular Screening Center, 2010).
# Among all 2,000 compounds or so, about 1,300 (65%) were called active. Cut-off read from the data, not from the text of the source: active = inhibition above about 43%; inactive = the rest. So high a share suggests a set chosen from earlier hits. Not all results are given here.
# Biological target: Prolyl endopeptidase-like (Homo sapiens) (UniProt Q4J6C6)
# Test: human PREPL enzyme inhibitors, confirmation, biochemical, fluorescence polarization (AID 2803);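 note: 0% = protein with DMSO and 100% = wells lacking protein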
# Conditions: recombinant PREPL, fluorescence polarization activity probe; at 5.96 µM; hits give high values
# Chain of Prolyl endopeptidase-like (Homo sapiens) (Q4J6C6 whole entry, looked up): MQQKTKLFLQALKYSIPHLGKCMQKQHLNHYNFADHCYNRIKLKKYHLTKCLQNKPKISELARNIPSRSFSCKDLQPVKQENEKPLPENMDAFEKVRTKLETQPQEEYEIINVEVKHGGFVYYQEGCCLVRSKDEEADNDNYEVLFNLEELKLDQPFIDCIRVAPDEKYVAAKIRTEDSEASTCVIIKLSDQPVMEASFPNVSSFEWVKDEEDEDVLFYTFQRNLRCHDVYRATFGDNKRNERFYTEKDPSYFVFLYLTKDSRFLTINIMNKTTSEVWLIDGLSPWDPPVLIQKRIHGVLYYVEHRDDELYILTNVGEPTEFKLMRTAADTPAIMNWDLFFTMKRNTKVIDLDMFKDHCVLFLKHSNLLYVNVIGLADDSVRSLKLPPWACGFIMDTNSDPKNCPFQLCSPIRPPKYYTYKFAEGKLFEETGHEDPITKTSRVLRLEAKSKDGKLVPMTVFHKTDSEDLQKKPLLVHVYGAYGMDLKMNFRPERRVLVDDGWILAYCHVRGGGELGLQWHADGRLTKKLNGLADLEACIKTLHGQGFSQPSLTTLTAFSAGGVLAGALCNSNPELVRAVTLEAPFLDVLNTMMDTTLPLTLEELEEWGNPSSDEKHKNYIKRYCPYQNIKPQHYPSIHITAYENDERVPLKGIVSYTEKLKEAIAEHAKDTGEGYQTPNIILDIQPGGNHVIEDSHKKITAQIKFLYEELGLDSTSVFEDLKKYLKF
row,Compound,inhibition
1,O=C(OCC(=O)N1CCN(c2ccccc2)CC1)c1ccc([N+](=O)[O-])s1,22.6% (inactive)
2,CN1CCN(c2ccc(NC(=O)COc3ccc(Cl)cc3Cl)cc2)CC1,58% (active)
3,CCN1/C(=C\c2ccc3ccccc3[n+]2CC)Sc2cc(C)ccc21,61.6% (active)
4,O=C1c2ccccc2C(=O)c2c1cccc2N1CCN(C/C=C/c2ccccc2)CC1,80.7% (active)
5,CC(C)(C)Nc1nc(-c2ccccn2)nc2ccccc12,62.5% (active)
6,C[N+](C)(CCCCCC[N+](C)(C)CCCN1C(=O)c2cccc3cccc(c23)C1=O)CCCN1C(=O)c2cccc3cccc(c23)C1=O,56% (active)
7,C#CCOCCOCCOCCNc1nc(N2CCN(C(=O)CCCCCCCCCCNC(=O)Cn3cc(CCCCCN)nn3)CC2)nc(N2CCN(C(=O)CCCCCCCCCCNC(=O)[C@H](CO)n3cc(CCCSC)nn3)CC2)n1,63.1% (active)
8,COC(=O)Cc1nc2ccccc2[nH]1,7.22% (inactive)
9,COC(=O)[C@H]1[C@H]2C[C@H]3c4[nH]c5ccccc5c4CCN3C[C@@H]2CC[C@@H]1O,22.4% (inactive)
10,CNCC[C@H](Oc1ccc(C(F)(F)F)cc1)c1ccccc1,55.1% (active)
11,CCN(CC)c1ccc2cc(C(N)=O)/c(=N\NC(=O)c3ccncc3)oc2c1,56.2% (active)
12,COc1cc2c(cc1O)[C@H](Cc1ccc(Oc3cc(C[C@@H]4NCCc5cc(OC)c(O)cc54)ccc3O)cc1)NCC2,37.1% (inactive)
13,N#C/C(=C/c1ccc(N2CCCCC2)o1)C(=O)NCCc1c[nH]c2ccccc12,78.5% (active)
14,CC(=O)N1CCN(c2ccc(NCc3ccc(C(C)C)cc3)cc2)CC1,61.9% (active)
15,Cc1ccccc1OCC(=O)Nc1ccc(N2CCN(C(=O)C(C)C)CC2)c(Cl)c1,42.7% (inactive)
16,COc1ccc2cc1Oc1ccc(cc1)C[C@H]1c3cc(c(OC)cc3CCN1C)Oc1c(O)c(OC)cc3c1[C@H](C2)N(C)CC3,55.2% (active)
17,COc1ccc2cc(C(=O)C3CCCN(C(=O)c4sc(C)nc4C)C3)ccc2c1 (stereo unspecified),31.8% (inactive)
18,Oc1ccc2ccccc2c1N=Nc1nccs1,40.4% (inactive)
19,CCOc1ccc2nc(N3CCCN(C(=O)Nc4ccccc4C)CC3)c(C#N)cc2c1,43.9% (active)
20,O=C(c1cc(C(=O)N2CCN(c3ccc(F)cc3)CC2)cc([N+](=O)[O-])c1)N1CCN(c2ccc(F)cc2)CC1,47.8% (active)
21,CCC(CO)Oc1cc(NCc2ccccc2)c2ncn(C3CCCC3)c2c1 (stereo unspecified),12% (inactive)
22,Cc1ccc(Nc2ccccc2N)cc1,32.1% (inactive)
23,CCN1/C(=C/c2ccc3ccc(C)cc3[n+]2CC)Sc2ccccc21,52.8% (active)

row,Compound,inhibition
1,CC[C@@H](C)[C@@H]1CN([C@@H](C)CN2CCC[C@H]2CN2C(N)=NC[C@H]2C(C)C)C(=N)N1CCc1ccc(Cl)c(Cl)c1,66.1% (active)
2,COCCN(CCOC)c1nc(N)c2c(N)nc3c(c2c1C#N)CC(=O)N3Cc1ccc(Cl)cc1,19.2% (inactive)
3,CC(C)n1cnc2c(NCc3ccccc3)cc(OCC3CCN(C)CC3)cc21,54.1% (active)
4,Cn1c(CCN2CCCCCC2)nc2cc(NC(=O)Nc3ccccc3)ccc21,38.1% (inactive)
5,CC(C)CCNc1nc(N2CCCC2)c2c(c1C#N)CCN(C)C2,49% (active)
6,Nc1c(C(=O)c2cccs2)sc2nsc(SCCN3CCCCC3)c12,54.6% (active)
7,Oc1c(CN2CCCC2)cc(COCc2ccccc2)c2cccnc12,69.6% (active)
8,CC1CCN(C(=O)c2ccc3c(c2)NC(=O)CN3)CC1,12.2% (inactive)
9,O=C(N/N=C/c1cccnc1)c1cc2ccccc2cc1O,5.89% (inactive)
10,O=C(NCc1ccccn1)c1ccc2nc(-c3ccco3)c(-c3ccco3)nc2c1,39.2% (inactive)
11,Cc1ccc(NS(=O)(=O)c2ccc(N/N=C/c3ccccc3OCC(=O)O)c([N+](=O)[O-])c2)c(C)c1,46.4% (active)
12,Cc1nc([N+](=O)[O-])nn1C12CC3CC(CC(Br)(C3)C1)C2,8.94% (inactive)
13,O=C1N=C(N2CCc3ccccc3C2)S/C1=C\c1ccc(O)cc1,48.4% (active)
14,CCN1C(=O)/C(=C\N2CCN(c3ccccc3)CC2)SC1=S,54.7% (active)
15,COc1ccc(NC(C)=O)cc1NC(=O)CN1CCN(C2c3ccccc3-c3ccccc32)CC1,37.7% (inactive)
16,Cc1ccc(C2CC(c3cccc(C)c3)n3nc(N)nc3N2)cc1 (stereo unspecified),53.7% (active)
17,Cc1ccc(OCC(=O)Nc2ccc(N3CCN(C(=O)c4ccco4)CC3)cc2)c(C)c1,52.6% (active)
18,C[C@@H](CN1CCC[C@H]1CN1C(N)=NC[C@@H]1Cc1ccccc1)N1C[C@@H](Cc2ccccc2)N(CCCC2CCCC2)C1=N,42.6% (inactive)
19,O=C(NNc1c2ccccc2nc2ccccc12)c1cc2ccccc2cc1O,23.9% (inactive)
20,CC(=O)Nc1ccc(S(=O)(=O)Nc2ccc(N3CCCCC3)cc2)cc1,46.4% (active)
21,Cc1ccc(N2CCN(C3=NC(=O)/C(=C\c4cccs4)S3)CC2)cc1,44.4% (active)
22,O=C1N[C@H](Cc2c[nH]c3ccccc23)COC(=O)[C@H](Cc2ccc(F)cc2)C/C=C\C[C@H]1CC(=O)N(CCO)Cc1ccccc1,34.5% (inactive)
23,Nc1ccc(Nc2ccccc2)cc1,29.3% (inactive)
